In PubChem BioAssay AID1159580 (chemical genetic matrix, 2015):
Out of some 5,500 compounds screened, about 2,000 (36%) were called active. Not shown: some 18% with an inconclusive outcome. Rule as the data show it: active = normalized growth mostly below about 0.91 (no sharp cut-off); inconclusive = no clear call, values can overlap the other calls; inactive = mostly above about 0.92. This is one part of the list.

Test: chemical genetic growth profiling, strain panel (AID 1159580);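 also: tested at 20 µM; growth read once vehicle control cultures reached saturation at 30 °C; 1 = growth at the plate median or of vehicle wells; lower values mean less growth of the strain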
Conditions: S. cerevisiae deletion strains, growth OD

Measured: normalized growth

CC(=O)OC1CC23CC24CCC(OC2OCC(O)C(O)C2O)C(C)(C)C4CCC3C2(C)CC3OC4(CC(C)C3C12C)OC(O)C1(C)OC41 (centres undefined)
inactive: locus YAL021C, strain ccr4, hits give low values 0.995 | locus YAL026C, strain drs2, hits give low values 1.01 | locus YAL030W, strain snc1, hits give low values 1 | locus YBL061C, strain skt5, hits give low values 1.01 | locus YBR009C, strain hhf1, hits give low values 0.988 | locus YBR023C, strain chs3, hits give low values 1 | locus YBR171W, strain sec66, hits give low values 1.02 | locus YBR231C, strain swc5, hits give low values 1.03 | locus YBR279W, strain paf1, hits give low values 1 | locus YCL011C, strain gbp2, hits give low values 1.01 | locus YCL016C, strain dcc1, hits give low values 0.998 | locus YCL069W, strain vba3, hits give low values 1.01 | locus YCR088W, strain abp1, hits give low values 1.01 | locus YDL005C, strain med2, hits give low values 1.02 | locus YDL040C, strain nat1, hits give low values 1 | locus YDR001C, strain nth1, hits give low values 1 | locus YDR069C, strain doa4, hits give low values 1.01 | locus YDR137W, strain rgp1, hits give low values 0.99 | locus YDR159W, strain sac3, hits give low values 1.04 | locus YDR195W, strain ref2 1 | locus YDR297W, strain sur2, hits give low values 1.01 | locus YDR334W, strain swr1, hits give low values 1.01 | locus YDR335W, strain msn5, hits give low values 1.01 | locus YDR392W, strain spt3, hits give low values 0.936 | locus YEL003W, strain gim4, hits give low values 1.01 | locus YEL037C, strain rad23, hits give low values 1 | locus YEL061C, strain CIN8 (second series), hits give low values 1.01 | locus YER015W, strain faa2, hits give low values 1.02 | locus YER016W, strain bim1, hits give low values 1.01 | locus YER111C, strain swi4, hits give low values 0.999 | locus YER155C, strain BEM2 (second series), hits give low values 1.07 | locus YFR010W, strain ubp6, hits give low values 1.03 | locus YGL167C, strain pmr1, hits give low values 0.996 | locus YGL173C, strain kem1, hits give low values 1.01 | locus YGL227W, strain vid30, hits give low values 1.01 | locus YGL240W, strain doc1, hits give low values 1.04 | locus YGL253W, strain hxk2, hits give low values 1 | locus YHR013C, strain ard1, hits give low values 0.998 | locus YHR027C, strain rpn1, hits give low values 1 | locus YHR142W, strain chs7, hits give low values 0.978 | locus YJL092W, strain hpr5, hits give low values 1.02 | locus YJL095W, strain BCK1 (second series), hits give low values 1.01 | locus YJL115W, strain asf1, hits give low values 1.01 | locus YJL129C, strain trk1, hits give low values 1 | locus YJL154C, strain vps35, hits give low values 1.01 | locus YJL164C, strain tpk1, hits give low values 0.972 | locus YJL166W, strain qcr8, hits give low values 1.01 | locus YJL187C, strain SWE1, hits give low values 0.996 | locus YKL160W, strain elf1, hits give low values 0.998 | locus YKR026C, strain gcn3, hits give low values 1.01 | locus YKR091W, strain srl3, hits give low values 1 | locus YLL001W, strain dnm1, hits give low values 1.01 | locus YLL026W, hits give low values 1.02 | locus YLL041C, strain sdh2, hits give low values 0.997 | locus YLR027C, strain aat2, hits give low values 0.997 | locus YLR221C, strain rsa3, hits give low values 1.04 | locus YLR258W, strain gsy2, hits give low values 1 | locus YLR262C, strain YPT6 (second series), hits give low values 1.02 | locus YLR320W, strain mms22, hits give low values 1.04 | locus YLR342W, strain FKS1, hits give low values 1 | locus YLR357W, strain rsc2, hits give low values 1.05 | locus YLR370C, strain arc18, hits give low values 1.01 | locus YLR384C, strain iki3, hits give low values 0.998 | locus YML120C, strain ndi1, hits give low values 0.98 | locus YMR058W, strain fet3, hits give low values 1.03 | locus YMR125W, strain sto1, hits give low values 0.985 | locus YMR129W, hits give low values 1 | locus YMR205C, strain PFK2, hits give low values 0.994 | locus YMR231W, strain pep5, hits give low values 1.01 | locus YNL071W, strain lat1, hits give low values 0.999 | locus YNL209W, strain ssb2, hits give low values 0.987 | locus YNL248C, strain rpa49, hits give low values 1.07 | locus YNL322C, strain KRE1 (second series), hits give low values 1.01 | locus YNR049C, strain mso1, hits give low values 1.02 | locus YOR001W, strain rrp6, hits give low values 1.04 | locus YOR070C, strain gyp1, hits give low values 1.02 | locus YOR080W, strain dia2, hits give low values 1 | locus YOR083W, strain WHI5, hits give low values 0.993 | locus YOR106W, strain vam3, hits give low values 0.975 | locus YOR265W, strain rbl2, hits give low values 1 | locus YOR270C, strain vph1, hits give low values 0.906 | locus YOR290C, strain snf2, hits give low values 0.959 | locus YPL051W, strain arl3, hits give low values 1.03 | locus YPL078C, strain atp4, hits give low values 0.963 | locus YPL106C, strain sse1, hits give low values 1.02 | locus YPL240C, strain hsp82, hits give low values 1.02

C=CC(C)(C)c1c2c(c(O)c3c(=O)c4ccc(O)c(O)c4oc13)C=CC(C)(C)O2
active: locus YDL035C, strain GPR1, hits give low values 0.601 | locus YDL074C, strain BRE1, hits give low values 0.615 | locus YDL192W, strain arf1, hits give low values 0.829 | locus YDR150W, strain NUM1, hits give low values 0.78 | locus YDR162C, strain NBP2, hits give low values 0.444 | locus YDR318W, strain mcm21, hits give low values 0.886 | locus YDR388W, hits give low values 0.918 | locus YER155C, strain BEM2, hits give low values 0.817 | locus YER167W, strain BCK2, hits give low values 0.871 | locus YGL086W, strain mad1, hits give low values 0.794 | locus YGL248W, strain PDE1, hits give low values 0.847 | locus YGR135W, strain pre9, hits give low values 0.891 | locus YHR129C, strain ARP1, hits give low values 0.726 | locus YHR200W, strain rpn10, hits give low values 0.894 | locus YIL066C, strain RNR3, hits give low values 0.413 | locus YIL073C, strain SPO22, hits give low values 0.424 | locus YJL095W, strain BCK1, hits give low values 0.767 | locus YJL187C, strain SWE1 (second series), hits give low values 0.81 | locus YKR001C, strain vps1, hits give low values 0.783 | locus YLR039C, strain RIC1, hits give low values 0.581 | locus YLR058C, strain SHM2, hits give low values 0.867 | locus YLR262C, strain YPT6, hits give low values 0.544 | locus YLR268W, strain sec22, hits give low values 0.812 | locus YLR330W, strain CHS5, hits give low values 0.9 | locus YLR342W, strain FKS1 (second series), hits give low values 0.4 | locus YLR371W, strain rom2, hits give low values 0.799 | locus YLR418C, strain cdc73, hits give low values 0.51 | locus YML016C, strain PPZ1, hits give low values 0.873 | locus YMR223W, strain ubp8, hits give low values 0.891 | locus YMR307W, strain GAS1, hits give low values 0.428 | locus YNL067W, strain RPL9B, hits give low values 0.843 | locus YNL233W, strain BNI4, hits give low values 0.582 | locus YNL307C, strain MCK1, hits give low values 0.799 | locus YOL006C, strain TOP1, hits give low values 0.275 | locus YOR061W, strain CKA2, hits give low values 0.78 | locus YOR069W, strain VPS5, hits give low values 0.873 | locus YOR184W, strain ser1, hits give low values 0.76 | locus YPL055C, strain LGE1, hits give low values 0.451 | locus YPR163C, strain tif3, hits give low values 0.796 | locus YPR167C, strain met16, hits give low values 0.916 | strain wtn01, hits give low values 0.839
inactive: locus YBR021W, strain FUR4, hits give low values 0.893 | locus YBR229C, strain ROT2, hits give low values 1 | locus YCL029C, strain bik1, hits give low values 0.992 | locus YDL101C, strain DUN1, hits give low values 0.929 | locus YDL185W, strain tfp1, hits give low values 0.996 | locus YDR101C, strain arx1, hits give low values 0.973 | locus YDR502C, strain sam2, hits give low values 0.948 | locus YER110C, hits give low values 1 | locus YGL078C, strain dbp3, hits give low values 0.975 | locus YGR252W, strain gcn5, hits give low values 0.823 | locus YHR079C, strain IRE1 (second series), hits give low values 1 | locus YHR094C, strain hxt1, hits give low values 1.01 | locus YIL125W, strain kgd1, hits give low values 0.984 | locus YIR030C, strain dcg1, hits give low values 1 | locus YJL134W, strain LCB3, hits give low values 0.987 | locus YJL168C, strain set2, hits give low values 0.99 | locus YKL009W, strain mrt4, hits give low values 0.938 | locus YKL068W, hits give low values 0.996 | locus YKL085W, strain MDH1 (second series), hits give low values 0.978 | locus YKL085W, strain MDH1, hits give low values 0.978 | locus YLR102C, strain apc9, hits give low values 1.01 | locus YML032C, strain rad52, hits give low values 0.954 | locus YML124C, strain tub3, hits give low values 1.02 | locus YMR078C, strain ctf18, hits give low values 0.984 | locus YMR263W, strain SAP30, hits give low values 0.92 | locus YNL250W, strain rad50, hits give low values 1.03 | locus YNL271C, strain bni1, hits give low values 0.992 | locus YNL298W, strain CLA4, hits give low values 1 | locus YNR052C, strain pop2, hits give low values 0.93 | locus YOL012C, strain htz1 0.242 | locus YOL147C, strain pex11, hits give low values 0.943 | locus YOR136W, strain idh2, hits give low values 0.97 | locus YOR144C, strain elg1, hits give low values 0.983 | locus YOR316C, strain cot1, hits give low values 0.986 | locus YPL241C, strain CIN2, hits give low values 0.952 | locus YPR119W, strain clb2, hits give low values 1.01 | locus YPR141C, strain kar3, hits give low values 1
